Assay outcomes (PubChem BioAssay)
FLuc modulator: firefly luciferase modulation, counter-screen for miR-21 project; purified FLuc, Km substrates, luminescence inhibition; Potency, µM (highest dose often 57.5 µM), without a hit: at the highest dose activity change, negative = inhibition, usual class: inhibitors; 360,000 tested, 6.9% active; AID 588342;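 note: plate controls were vehicle for no effect and reference inhibitor for full effect; nearly all actives have a fitted effect of over 55% in size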
Target sequence (P08659 whole entry, looked up): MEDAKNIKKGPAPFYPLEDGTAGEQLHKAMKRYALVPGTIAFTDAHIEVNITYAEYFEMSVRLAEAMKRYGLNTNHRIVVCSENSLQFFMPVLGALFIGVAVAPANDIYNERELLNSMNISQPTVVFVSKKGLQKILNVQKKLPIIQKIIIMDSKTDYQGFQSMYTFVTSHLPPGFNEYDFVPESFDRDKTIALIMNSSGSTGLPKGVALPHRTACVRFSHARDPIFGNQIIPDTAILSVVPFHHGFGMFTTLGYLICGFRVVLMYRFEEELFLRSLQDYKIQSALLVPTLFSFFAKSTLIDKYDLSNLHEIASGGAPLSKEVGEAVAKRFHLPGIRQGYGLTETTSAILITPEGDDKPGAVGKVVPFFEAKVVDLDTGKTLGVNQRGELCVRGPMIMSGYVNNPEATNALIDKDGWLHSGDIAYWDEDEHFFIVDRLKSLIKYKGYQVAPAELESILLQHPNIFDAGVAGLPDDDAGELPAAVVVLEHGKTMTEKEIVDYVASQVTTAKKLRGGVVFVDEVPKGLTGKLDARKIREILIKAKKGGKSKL
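Biochemical qHTS of compounds, final roughly 60 µM downward over six points, against 10 nM purified firefly luciferase using Km concentrations of substrates (10 uM D-luciferin, 10 uM ATP) in Tris acetate pH 7.5 buffer; luminescence output.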
Rab9 promoter act: activates the Rab9 promoter; Huh7 Rab9 promoter-luciferase reporter, luminescence, 24 h; Potency, µM (highest dose often 9.22 µM), for inactives: top-dose activation, negative = inhibition, usual class: activators; 320,000 tested, 2.8% active; AID 485297; note: % of control where 0% means no effect; nearly all actives have a fitted effect of over 60% in size
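Luciferase signal after 10 min detection reagent at ambient indicates Rab9 promoter upregulation; stably transfected Huh7 cells were treated 24 h with compound in DMSO at 37 °C, 5% CO2.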
SMN2 splice up: enhancers of SMN2 splice variant expression. HEK293 SMN2-luciferase splicing reporter, luminescence, 30-36 h. Potency, µM (series often up to 46.1 µM), inactives show at the highest dose activity change, positive = activation, most hits filed as activators. 210,000 tested, 2.8% active. AID 1458; note: % of control where 0% means no effect; nearly all actives have a fitted effect of over 55% in size
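HEK293 cells carry an SMN2 minigene-luciferase reporter in which exon 7 inclusion puts luciferase in frame. Cells were seeded at 2000 cells/well, attached for 10-12 hours, then exposed to compounds for 30-36 hours at 37C before ONE-Glo luminescence.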
NPC1 promoter act: activators of NPC1 promoter; Huh7 NPC1 promoter luciferase reporter, 24 h; AID 485313; 320,000 tested, 2.4% active; Potency, µM (doses to about 9.22 µM), for inactives: at the highest dose activation, usual class: activators; note: % of control where 0% means no effect; nearly all actives have a fitted effect of over 60% in size
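Huh7 cells stably carrying NPC1 promoter–luciferase, plated in Opti-MEM with 10% FBS for 2 h, were exposed to compound in DMSO for 24 h at 37 °C; luciferase reagent was added for 10 min and luminescence read.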
KinaseGlo FLuc: counter-screen: inhibitors of Kinase-Glo firefly luciferase. Q27757. Kinase-Glo luciferase, ATP luminescence, 8 min. Potency, µM (series often up to 38.3 µM), without a hit: at the top dose activity change, negative = inhibition, hits mostly inhibitors. 200,000 tested, 0.28% active; note: % is set by controls: 0 for no effect and ±100 for the full control effect; nearly all actives have a fitted effect of over 60% in size
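Light output from Kinase-Glo luciferase with luciferin and 10 uM ATP in 50 mM imidazole pH 7.2, KCl, MgCl2, Tween 20, BSA; compound pin-delivered, 8-min ambient incubation, then luminescence read.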
An asterisk follows results filed as active; ? = inconclusive; . = no result given; [ ] = another dose, or the depositor's remark. Hits are enriched below; roughly 7.3% of the tested compounds scored in any of these assays. Calls come from the whole dose curve; as a rule, active = well fitted curve in the direction sought with a large enough effect; inconclusive = small, poorly fitted or top-dose-only effect, or another doubt; inactive = no such curve, though single readings can be large; an effect the other way counts as inactive or inconclusive. Potency is the fitted concentration of half-maximal effect.

SMILES	FLuc modulator	Rab9 promoter act	SMN2 splice up	NPC1 promoter act	KinaseGlo FLuc
CN1C(=O)CSc2ccc(NC(=O)Nc3ccccn3)cc21	3.01µM*	2.82µM*	?	?	-6.0%
CCc1nnc(NC(=O)CSc2ccc(-c3ccc(C)cc3)nn2)s1	2.39µM*	?	?	?	-10.1%
Cn1cnc2cc(NC(=O)COc3ccccc3)ccc21	23.9µM*	23.7%	.	12.1%	.
C[N+]1(C)CCc2cc(O)c(O)cc2[C@H]1Cc1ccc(O)c(O)c1	.	.	-2.7%[9.22 µM]	.	-1.7%[7.66 µM]
CCc1ccc2oc(-c3ccc(NC(=O)c4cccc(Cl)c4Cl)cc3)nc2c1	-1.3%	.	-28.1%	.	.
COCCC(=O)Nc1ccc2c(c1)CN(C(=O)CSC)CC2	4.7%	1.3%	.	-1.8%	.
Cc1cccc(NC(=O)C2CCN(S(=O)(=O)c3ccc4c(c3)CCCN4C(=O)C3CCC3)CC2)c1	-6.6%	.	.	.	.
Cc1ccsc1/C=C1\SC(=S)N(CC2CCCO2)C1=O (stereo not drawn)	10.7µM*	?	17.9%	12.7%	1.4%
COc1ccc(CNC(=O)CCn2c(=O)c3cccn3c3ccc(F)cc32)cc1OC	3.4%	.	.	.	.
Cc1c(CC(=O)N[C@@H](CCCNC(N)=O)C(=O)O)c(=O)oc2cc3oc4c(c3cc12)CCCC4	16.9µM*	-6.6%	.	-0.9%	.
COc1ccc(C(=O)c2oc3ccccc3c2NC(=O)c2cc(=O)c3ccc(C)cc3o2)cc1Cl	-2.6%	.	-2.8%	.	.
N#CC1CC(c2ccccc2)Nc2cc(Cl)ccc2N1 (stereo not drawn)	10.7µM*	25.8%	.	14.6%	.
CCCCN(C)CCCNC(=O)Cn1ncc2c3ccccc3n(Cc3cccc(Cl)c3)c2c1=O	-6.5%	.	6.5%	.	.
c1ccc(-c2ccc(CN3CCSCC3)cc2)cc1	26.9µM*	0.1%	.	10.8%	.
O=C(O)c1cccc(-c2noc(-c3cccc(Cl)c3)n2)c1	0.019µM*	?	.	0.0891µM*	.
COc1ccc(-c2nnc(-c3ccc(N)cc3)o2)cc1	3.38µM*	?	12.6µM*	?	-3.7%
Cc1cccc(/C=N/Nc2ccc3ccccc3n2)c1	0.0757µM*	?	-36.2%	?	?
CCc1cc(C(=O)Nc2nc(-c3ccccn3)cs2)sc1C	12µM*	23.6%	.	23.8%	.
CCc1ccc(C(=O)Nc2ccc(C)c(NS(C)(=O)=O)c2)cc1	12µM*	12.5%	.	?	.
CCCCc1c(C)c(C#N)c2[nH]c3ccccc3n2c1=O	2.4%	-7.0%	.	0.0%	-3.0%
Cc1ccc(NC(=O)Cn2c(=O)c3cc(Cl)ccc3n3nncc23)cc1	-2.3%	.	-8.0%	.	.
COc1c(C)cccc1C(=O)Nc1ccc(N2CCOCC2)c(Cl)c1	6.75µM*	3.16µM*	11.2µM*	1.58µM*	-6.7%
COc1ccc(C2CC(c3ccc4ccccc4c3)=NN2C(=O)CN2CCC(C(N)=O)CC2)cc1 (stereo not drawn)	?	?	-102.1%	15.9%	-2.4%
Oc1ccc(C=Nc2ccccc2-c2nc3ccccc3[nH]2)c(O)c1	4.78µM*	?	14.1µM*	?	-0.7%
O=C(OCC(=O)N1CCc2ccccc2C1)c1cccnc1Cl	15.1µM*	?	2.7%	26.8%	4.1%
SMILES	FLuc modulator	Rab9 promoter act	SMN2 splice up	NPC1 promoter act	KinaseGlo FLuc
Cn1c(=O)c2[nH]c(CCCCC(=O)O)nc2n(C)c1=O	.	.	2.3%[9.22 µM]	.	-1.7%[7.66 µM]
CCN1CCc2nc3sc(C(=O)c4ccccc4)c(N)c3cc2C1	9.53µM*	.	-11.7%	.	.
CC[C@H](C)[C@@H](NC(=O)O[C@@H]1C(=O)c2ccc(OC)cc2O[C@H]1c1ccc2c(c1)OCO2)C(=O)OC	.	.	14.1%	.	-0.9%
Oc1cccc(/C=N/N2CCCCC2)c1O	9.53µM*	-16.4%	.	-2.9%	.
CC(C)(C)C(=O)COC(=O)c1cc2ccccc2cc1O	6.75µM*	0.6%	?	-1.3%	-5.4%
Cc1ccc(C(=O)c2oc3ccccc3c2NC(=O)c2nc(S(C)(=O)=O)ncc2Cl)cc1F	-0.8%	.	0.0%	.	.
CC(C)C(NS(=O)(=O)c1ccc2c(c1)oc(=O)n2C)C(=O)NCCc1ccccc1 (stereo not drawn)	-2.7%	.	-5.2%	.	.
Cc1cccc(C)c1-n1c(C)cc(/C=N\Nc2ccc([N+](=O)[O-])cn2)c1C	-10.0%	-0.7%	-24.0%	0.3%	-6.4%
Cc1scc(C(=O)N/N=C/c2ccco2)c1C	10.7µM*	2.82µM*	11.2µM*	?	-0.3%
O=C(Nc1ccc2c(c1)OCO2)c1cccs1	13.5µM*	.	?	.	8.91µM*
O=C1c2ccccc2C(=O)C1c1nccc2ccccc12	0.151µM*	1.26µM*	0.631µM*	3.16µM*	8.91µM*
CCN(c1cccc(C)c1)S(=O)(=O)c1cc2c(cc1C)n(C)c(=O)c(=O)n2C	-2.8%	.	.	.	.
COC(=O)Cc1ccc(NC(=S)N2CCN(C)CC2)cc1	5.36µM*	21.3%	?	9.6%	-2.3%
Cc1ccc(C(=O)Nc2ccc(N3CCCC3)cc2)cc1	?	1.78µM*	11.2µM*	?	-6.9%
Cc1ccc(CC(=O)NCc2nc(-c3ccccc3)no2)cc1	-5.1%	.	-9.8%	.	.
CC(=O)c1ccc(OCC(=O)Nc2ccc3nc(C)sc3c2)cc1	-12.1%	2.2%	4.6%	-8.6%	0.9%
CCOC(=O)C1(Cc2cccc(OC)c2)CCCN(C(=O)c2ccccc2C)C1 (stereo not drawn)	26.9µM*	?	.	?	.
Cc1ccc(S(=O)(=O)Nn2c(O)c(C=C3N=c4ccccc4=N3)sc2=S)cc1	16.9µM*	2.1%	.	-0.3%	.
COc1ccc(-n2nnc3c(SCC(=O)Nc4ccc5c(c4)OCCO5)ncnc32)cc1	7.57µM*	1.4%	20.9%	3.6%	-8.5%
CCNS(=O)(=O)c1ccc(NC(=O)Nc2ccc3c(c2)OCO3)cc1	?	9.0%	.	13.5%	.
Cc1c(CCC(=O)NCCCCCC(=O)O)c(=O)oc2c(C)c3oc4c(c3cc12)CCCC4	?	-2.7%	.	0.6%	.
Cc1sc(NC(=O)c2ccc(=O)n(C)n2)nc1-c1ccccc1	13.5µM*	12.0%	10.8%	0.6%	-2.8%
Cc1ccc(CC(=O)NCc2nc(-c3cccc(C)c3)no2)cc1	-2.7%	.	-10.8%	.	.
O=C(/C=C/NNC(=O)c1ccc(Br)cc1)c1ccccc1	?	-3.4%	-11.9%	-2.8%	5.2%
O=C(C1COc2ccccc2O1)N1CCCC1 (stereo not drawn)	5.5%	-4.8%	-20.0%	0.4%	4.1%
SMILES	FLuc modulator	Rab9 promoter act	SMN2 splice up	NPC1 promoter act	KinaseGlo FLuc
O=C(NCC1CCCO1)c1cccc(Oc2ccc([N+](=O)[O-])cc2)c1 (stereo not drawn)	4.5%	0.4%	.	-1.7%	.
Cc1ccc(N2C(=O)c3ccc(N)cc3C2=O)cc1C	10.7µM*	3.98µM*	13.8%	2.51µM*	0.4%
COc1ccc(C2CC(=O)c3ccccc3O2)cc1 (stereo not drawn)	15.1µM*	?	-5.0%	?	10.3%
CC(=O)c1ccc(NC(=O)CSc2nnc3ccc(-c4ccc(Br)cc4)nn23)cc1	3.1%	.	.	.	.
Cc1oc2cc(O)ccc2c(=O)c1-c1cnn(-c2ccccc2)c1	?	-1.9%	-8.9%	-1.6%	7.5%
O=[N+]([O-])c1cccc(-c2nnc(-c3ccccc3F)o2)c1	12µM*	2µM*	.	2.51µM*	.
CCn1cc(/C=N\NC(=O)c2csc3ccccc23)c(C)n1	?	9.5%	-10.8%	0.9%	1.2%
CCc1ccccc1N1CC(c2nc3ccccc3n2CCCCOc2ccccc2OC)CC1=O (stereo not drawn)	-17.1%	.	-73.1%	.	.
